# Activity calls are given as the source filed them.
# Tests used:
# [1] = system: Plasmodium falciparum Sir2 (PF13_0152, Sir2A); experiment: Plasmodium falciparum Sir2A binding compounds – biochemical, small-molecule microarray, 635 nm fluorescence, primary screen (AID 1098); settings: fluorescence 635 nm, higher = more signal;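 further: score merges spot fluorescence intensity with its signal-to-noise ratio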
# [2] = probe aDKK1 binding to arrayed compounds – biochemical, biotinylated probe, 635/667 nm fluorescence, primary screen (AID 1099); settings: small-molecule microarray, higher = more signal;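 further: score merges 667nm spot fluorescence with signal to noise across triplicate slides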
# [3] = probe aCHRDL2 binding to arrayed compounds – biochemical, biotinylated probe, 635/667 nm fluorescence, primary screen (AID 1100); settings: small-molecule microarray, higher = more signal
# [4] = change in splice reporter luminescence, either direction, cell-based, HEK293, spliceosome inhibition project, primary screen (AID 1101); settings: HEK293 splicing luciferase reporter, 24 h, higher = more signal, called active from +8 up or from −8 down;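 further: HEK293 cells carrying a splicing-competent luciferase reporter gene; test concentration not given here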
# [5] = target: Fibroblast growth factor 10 (Homo sapiens) (UniProt O15520); experiment: compounds binding fibroblast growth factor 10 – biochemical, small-molecule microarray, 635 nm fluorescence, primary screen (AID 1102); settings: FGF10 binding, fluorescence 635 nm, higher = more signal
# Chain of Fibroblast growth factor 10 (Homo sapiens) (O15520 whole entry, looked up): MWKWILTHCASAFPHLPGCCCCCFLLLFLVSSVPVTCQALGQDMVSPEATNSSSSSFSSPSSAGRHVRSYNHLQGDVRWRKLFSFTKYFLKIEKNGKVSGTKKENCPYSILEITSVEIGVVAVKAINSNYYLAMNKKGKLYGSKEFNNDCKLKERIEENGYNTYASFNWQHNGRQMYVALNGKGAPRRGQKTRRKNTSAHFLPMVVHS
# [6] = system: glycogen synthase kinase-3 (GSK3A per assay name; protocol says GSK3B); experiment: compounds binding glycogen synthase kinase-3 – biochemical, small-molecule microarray, 635 nm fluorescence, GSK3A, primary screen (AID 1103); settings: fluorescence 635 nm, higher = more signal; further: the record names both GSK3A and GSK3B
# [7] = target: Epidermal growth factor receptor (Homo sapiens) (UniProt P00533); experiment: compounds binding epidermal growth factor receptor – biochemical, small-molecule microarray, 635 nm fluorescence, primary screen (AID 1104); settings: EGFR binding, higher = more signal;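 further: score merges 667 nm emission intensity with spot signal to noise over triplicate slides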
# Chain of Epidermal growth factor receptor (Homo sapiens) (P00533 whole entry, looked up): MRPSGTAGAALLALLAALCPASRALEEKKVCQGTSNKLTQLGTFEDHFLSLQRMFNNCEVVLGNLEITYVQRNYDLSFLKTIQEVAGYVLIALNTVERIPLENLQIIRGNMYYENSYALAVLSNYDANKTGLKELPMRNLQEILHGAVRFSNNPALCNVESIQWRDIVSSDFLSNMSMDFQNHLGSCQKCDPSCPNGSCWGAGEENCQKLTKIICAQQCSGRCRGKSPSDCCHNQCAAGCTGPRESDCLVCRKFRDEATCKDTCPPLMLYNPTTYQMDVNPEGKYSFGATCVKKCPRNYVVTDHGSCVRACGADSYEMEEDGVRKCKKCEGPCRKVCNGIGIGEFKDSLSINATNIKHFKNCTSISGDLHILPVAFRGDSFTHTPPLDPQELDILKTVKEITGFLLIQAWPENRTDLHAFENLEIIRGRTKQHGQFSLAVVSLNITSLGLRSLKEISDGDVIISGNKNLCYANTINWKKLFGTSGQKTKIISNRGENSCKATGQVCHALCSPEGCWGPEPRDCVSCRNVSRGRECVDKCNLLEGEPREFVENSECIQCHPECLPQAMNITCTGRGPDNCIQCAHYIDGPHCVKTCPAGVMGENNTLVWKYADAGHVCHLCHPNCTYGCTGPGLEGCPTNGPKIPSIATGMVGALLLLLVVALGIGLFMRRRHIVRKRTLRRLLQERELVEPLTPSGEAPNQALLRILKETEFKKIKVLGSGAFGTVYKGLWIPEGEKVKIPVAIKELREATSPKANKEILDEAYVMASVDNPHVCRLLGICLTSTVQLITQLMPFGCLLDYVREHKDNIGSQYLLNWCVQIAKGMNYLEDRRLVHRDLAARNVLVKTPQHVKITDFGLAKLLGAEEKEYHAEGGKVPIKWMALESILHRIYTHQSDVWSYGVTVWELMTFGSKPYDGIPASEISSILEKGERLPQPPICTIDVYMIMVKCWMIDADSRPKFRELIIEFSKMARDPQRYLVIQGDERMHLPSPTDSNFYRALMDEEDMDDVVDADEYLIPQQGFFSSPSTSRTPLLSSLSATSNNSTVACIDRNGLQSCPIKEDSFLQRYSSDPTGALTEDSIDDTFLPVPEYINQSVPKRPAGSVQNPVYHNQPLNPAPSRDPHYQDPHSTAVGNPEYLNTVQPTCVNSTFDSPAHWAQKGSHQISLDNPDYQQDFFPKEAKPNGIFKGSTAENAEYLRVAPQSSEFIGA
# [8] = target: Follistatin-related protein 3 (Homo sapiens) (UniProt O95633); experiment: compounds binding follistatin-related protein 3 – biochemical, small-molecule microarray, 635 nm fluorescence, primary screen (AID 1105); settings: FSTL3 binding, higher = more signal;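 further: score merges emission near 667 nm and signal to noise per printed spot across three slides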
# Chain of Follistatin-related protein 3 (Homo sapiens) (O95633 whole entry, looked up): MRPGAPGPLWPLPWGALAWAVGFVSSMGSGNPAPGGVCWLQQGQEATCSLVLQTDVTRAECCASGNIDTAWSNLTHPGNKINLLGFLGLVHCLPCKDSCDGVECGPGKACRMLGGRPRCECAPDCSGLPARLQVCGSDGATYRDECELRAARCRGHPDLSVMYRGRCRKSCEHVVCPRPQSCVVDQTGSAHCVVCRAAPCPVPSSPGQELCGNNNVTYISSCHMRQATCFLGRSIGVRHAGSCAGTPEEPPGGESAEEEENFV
# [9] = target: Dickkopf-related protein 1 (Homo sapiens) (UniProt O94907); experiment: small molecules binding DKK1 protein – biochemical, small-molecule microarray, 635 nm fluorescence scan, primary screen (AID 1106); settings: higher = more signal;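 further: score merges emission near 667 nm with signal to noise over three replicate slides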
# Chain of Dickkopf-related protein 1 (Homo sapiens) (O94907 whole entry, looked up): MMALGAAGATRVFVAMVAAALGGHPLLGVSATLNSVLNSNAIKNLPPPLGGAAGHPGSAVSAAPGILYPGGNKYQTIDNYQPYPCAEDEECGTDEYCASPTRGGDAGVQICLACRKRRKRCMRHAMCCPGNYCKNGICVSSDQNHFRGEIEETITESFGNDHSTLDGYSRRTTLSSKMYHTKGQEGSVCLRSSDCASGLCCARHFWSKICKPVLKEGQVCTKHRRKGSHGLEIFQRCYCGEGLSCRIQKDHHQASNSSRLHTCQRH
# [10] = system: Inhibin beta A chain (activin A); experiment: small molecules binding activin A – biochemical, small-molecule microarray, 635 nm fluorescence scan, primary screen (AID 1107); settings: INHBA, higher = more signal;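 further: mouse activin A protein probed at 4.33 µg/mL on printed slides; score merges bound-protein fluorescence near 667 nm with spot signal-to-noise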
# [11] = system: Human papillomavirus type 1a protein E7 (residues 44-93); experiment: small molecules binding HPV E7 44-93 – biochemical, small-molecule microarray, residues 44-93, 635 nm fluorescence, primary screen (AID 1108); settings: fluorescence 635 nm, higher = more signal;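 further: E7 fragment applied at 1 µg/mL in TBST for 1 h at 4 C; score combines spot fluorescence with its signal to noise ratio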
# [12] = hepatitis C replication reporter changes, two-sided – Huh7 cells, luciferase reporter, HCV replication inhibitor project, primary screen (AID 1109); settings: Huh7 HCV replicon luciferase reporter, 48 h; higher = more signal;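 further: huh7 hepatoma cells harbouring a luciferase neomycin HCV replicon reporter; luciferase luminescence as measure of HCV replicon replication; test concentration not given here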
# [13] = target: Left-right determination factor 2 (Homo sapiens) (UniProt O00292); experiment: small molecules binding LEFTY2 protein – biochemical, small-molecule microarray, 635 nm fluorescence scan, primary screen (AID 1110); settings: higher = more signal
# Chain of Left-right determination factor 2 (Homo sapiens) (O00292 whole entry, looked up): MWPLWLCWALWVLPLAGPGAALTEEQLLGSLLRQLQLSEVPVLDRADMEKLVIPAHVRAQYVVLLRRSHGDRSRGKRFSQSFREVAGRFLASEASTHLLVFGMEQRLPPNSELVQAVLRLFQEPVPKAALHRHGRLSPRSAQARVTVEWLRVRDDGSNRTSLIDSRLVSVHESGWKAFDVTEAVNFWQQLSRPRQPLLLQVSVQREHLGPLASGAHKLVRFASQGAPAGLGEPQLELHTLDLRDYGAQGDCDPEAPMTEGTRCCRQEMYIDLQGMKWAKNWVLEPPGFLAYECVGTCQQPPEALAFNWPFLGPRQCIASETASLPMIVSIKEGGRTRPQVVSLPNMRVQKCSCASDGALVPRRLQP
# [14] = target: Calmodulin-1 (Homo sapiens) (UniProt P0DP23); experiment: small molecules binding calmodulin-1 with EGTA – biochemical, small-molecule microarray, Cy5-labelled CALM1, profiling panel (AID 1111); settings: Cy5-CALM1 binding fluorescence, higher = more signal;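 further: labelled calmodulin applied in Tris saline Tween buffer holding calcium plus EGTA and DTT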
# [15] = target: Calmodulin-1 (Homo sapiens) (UniProt P0DP23); experiment: small molecules binding Ca-loaded calmodulin-1 – biochemical, small-molecule microarray, Cy5-labelled CALM1, plus calcium, artefact control for SMM control-protein annotation, profiling panel (AID 1112); settings: Cy5-CALM1 binding fluorescence, higher = more signal;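 further: score merges spot fluorescence with signal to noise from triplicate slides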
# [16] = probe aWnt5a binding to arrayed compounds – biochemical, biotinylated probe, 635/667 nm fluorescence, primary screen (AID 1113); settings: small-molecule microarray, higher = more signal;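 further: score merges 667 nm fluorescence intensity with signal-to-noise per printed feature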
# [17] = probe aShh binding to arrayed compounds – biochemical, biotinylated probe, 635/667 nm fluorescence, primary screen (AID 1114); settings: small-molecule microarray, higher = more signal;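 further: probe is biotin-labelled aShh protein from a stem cell growth factor screen; measures binding of labelled protein to compounds printed on the slide; score merges feature fluorescence at 667 nm with signal-to-noise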
# [18] = probe aNog binding to arrayed compounds – biochemical, biotinylated probe, 635/667 nm fluorescence, primary screen (AID 1115); settings: small-molecule microarray, higher = more signal;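 further: probe is biotinylated aNog protein used at 0.15 µg/mL for 1 h at 4 C; z-score combines 667 nm fluorescence of each spot with its signal to noise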
# [19] = target: Torsin-1A-interacting protein 1 (Homo sapiens) (UniProt Q5JTV8); experiment: compound microarray binding of lysate hLAP1 – cell lysate, small-molecule microarray, COS7 lysate, 635/667 nm fluorescence, primary screen (AID 1116); settings: 635 nm fluorescence, higher = more signal
# Chain of Torsin-1A-interacting protein 1 (Homo sapiens) (Q5JTV8 whole entry, looked up): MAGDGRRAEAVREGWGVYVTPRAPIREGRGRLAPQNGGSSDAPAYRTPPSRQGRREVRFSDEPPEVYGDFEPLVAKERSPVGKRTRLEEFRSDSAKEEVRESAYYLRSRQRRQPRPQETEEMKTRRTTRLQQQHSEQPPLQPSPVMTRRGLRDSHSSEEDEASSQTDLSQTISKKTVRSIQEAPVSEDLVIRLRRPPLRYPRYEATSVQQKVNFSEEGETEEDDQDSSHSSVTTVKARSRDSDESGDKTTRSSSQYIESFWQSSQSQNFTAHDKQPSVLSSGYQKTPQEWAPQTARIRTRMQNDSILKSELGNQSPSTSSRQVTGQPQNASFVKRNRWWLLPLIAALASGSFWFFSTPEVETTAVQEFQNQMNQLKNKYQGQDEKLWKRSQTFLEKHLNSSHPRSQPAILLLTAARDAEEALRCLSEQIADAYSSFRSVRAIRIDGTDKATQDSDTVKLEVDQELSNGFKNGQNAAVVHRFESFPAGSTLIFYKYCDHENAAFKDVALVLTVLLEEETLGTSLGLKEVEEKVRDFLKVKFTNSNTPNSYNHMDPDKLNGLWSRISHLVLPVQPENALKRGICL
# [20] = target: Alpha-bungarotoxin (Bungarus multicinctus) (UniProt P60615); experiment: compounds binding labelled alpha-BTX control protein – biochemical, small-molecule microarray, Alexa647 label, 635/667 nm fluorescence, artefact control for SMM control protein annotation, profiling panel (AID 1117); settings: alpha-BTX-A647 binding fluorescence, higher = more signal
# Chain of Alpha-bungarotoxin (Bungarus multicinctus) (P60615 whole entry, looked up): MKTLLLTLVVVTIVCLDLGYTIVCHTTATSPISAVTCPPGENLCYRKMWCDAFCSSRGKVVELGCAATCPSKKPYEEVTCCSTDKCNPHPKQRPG
SMILES,composite z-score [1],composite z-score [2],composite z-score [3],z-score [4],composite z-score [5],composite z-score [6],composite z-score [7],composite z-score [8],composite z-score [9],composite z-score [10],composite z-score [11],z-score [12],composite z-score [13],composite z-score [14],composite z-score [15],composite z-score [16],composite z-score [17],composite z-score [18],composite z-score [19],composite z-score [20]
COc1ccc(C(O)C2C=CC3C(=O)N(c4ccccc4)C(=O)C3N2Nc2ccc([N+](=O)[O-])cc2)c2ccccc12 (stereo not given),1.2,0.662,0.88,-0.707 (inactive),0.981,1.32,0.385,1,0.226,0.642,1.45,-0.749,-0.0163,1.86,0.554,0.062,0.204,1.61,1.6,2.54
C[N+](C)(C)CCCCNC(=O)[C@H]1C[C@H]2C(=O)N[C@@H](Cc3ccccc3)C(=O)N2[C@H]1c1cccc(OCCO)c1,1.59,0.104,-0.17,-0.161 (inactive),1.44,1.13,0.899,1.48,2.04,0.748,-0.365,-0.741,1.34,-1.14,-1.7,-0.0495,0.151,-0.456,1.17,-0.245
CC(=O)OCC1C2CC[C@H]3C(OCc4ccc(F)cc4C(F)(F)F)OC[C@]4(C)[C@H]3C2=C(CN4C(=O)OC(C)(C)C)[C@H](C)C1COC(C)=O (stereo not given in full),0.547,0.547,1.06,-0.329 (inactive),0.398,-0.466,-1.08,-0.925,-1.31,0.838,0.359,-0.834,-1.65,1.95,1.19,0.591,0.338,0.182,-0.212,0.668
O=C1[C@H]2C=C(I)[C@H](C[C@@H]2c2ccccc2)[C@@]12CO2,-0.506,-0.322,-0.197,0.523 (inactive),0.0211,-0.326,0.384,-0.461,0.485,1.15,-0.0983,-3.6,0.208,-0.68,-0.661,-0.0977,-0.117,-0.172,0.126,0.0292
COCCOC(=O)N1C(=O)[C@@]2(c3cc(C#CCC(C(=O)OC)C(=O)OC)ccc31)[C@H](c1ccc(O)cc1)N1[C@H](c3ccccc3)[C@H](c3ccccc3)OC(=O)[C@H]1[C@@H]2C(=O)Nc1nc2ccccc2s1,1.54,0.595,0.481,-1.12 (inactive),0.972,1.27,0.594,1.38,0.91,1.11,1.11,-0.149,0.616,1.38,-0.563,-0.0684,-0.017,0.112,0.83,2.23
CN(C)CCCC[C@@H]1NC(=O)[C@@H]2C[C@H](C(=O)NCCCCCCNC(=O)CS)[C@H](c3ccc(O)cc3)N2C1=O,0.73,-0.165,-0.294,1.06 (inactive),1.34,1.24,0.954,0.997,1.31,0.277,1.16,0.278,1.24,-0.383,-0.199,-0.275,-0.124,-0.0174,0.464,0.136
C=CC[C@@]1(C(=O)OC)N=C(c2ccc(OCCCO)cc2)O[C@@H]1c1ccccc1N=[N+]=[N-],1.5,0.6,1,-1.61 (inactive),1.32,1.32,1.38,1.22,0.685,0.767,1.48,-0.992,0.684,0.17,-0.483,0.0433,0.313,0.604,1.66,1.43
COCCOC(=O)N1C(=O)[C@@]2(c3cc(C#CCC(C(=O)OC)C(=O)OC)ccc31)[C@H](C(N)=O)[C@H]1C(=O)O[C@H](c3ccccc3)[C@H](c3ccccc3)N1[C@@H]2c1ccc(O)cc1,1.09,0.235,0.283,-1.59 (inactive),1.42,0.863,0.69,1,0.938,0.187,1.42,-2.77,0.713,1.01,0.0194,0.0179,0.0328,-0.543,1.08,1.61
COc1ccc([Si](C)(C)[C@H]2[C@H](CC(=O)N3CCC[C@H]3CO)O[C@@]3(C(=O)N(Cc4ccc(N5CCCCC5=O)cc4)c4ccccc43)[C@@H]2C)cc1,1.17,-0.28,-0.466,-1.16 (inactive),1.18,1.09,0.639,1.23,0.863,0.704,1.4,-1.46,0.721,0.441,-0.393,-0.0239,0.0639,1.32,1.15,1.62
C=C(/C(=C/C[C@@H](OC(C)=O)c1cccc(OCCO)c1)c1cnc2ccccc2c1)C(C)C,0.85,-0.268,0.0363,-0.664 (inactive),0.706,0.612,0.324,1.37,0.625,1.56,0.858,-1.96,0.54,-0.24,-0.51,-0.0045,-0.0709,-0.326,1.02,1.3
CCCCCCc1nc(Cc2cc(OC)c(OC)c(OC)c2)cc2c1[Si](C(C)C)(C(C)C)O[C@H]2c1ccccc1,0.268,-0.333,-0.511,-0.189 (inactive),0.351,0.124,0.569,0.594,0.548,0.882,0.192,-2.41,0.851,-0.0875,-0.593,-0.124,0.235,0.0646,-0.142,0.889

# Reference: PubChem BioAssay
